According to PubChem BioAssay (EPA / NIEHS):
Active and inactive are the calls of the source. The calls were made as follows: active = hit-call score of the fitted dose curve at least 0.9, where 1 is the maximum; inactive = score below 0.9.

What was measured:
[1] = read-out: TIMP metallopeptidase inhibitor 2 (TIMP2), TIMP2 (gene 7077); assay: BSK_KF3CT_TIMP2: BioMAP Diversity Plus: KF3CT Assay for TIMP metallopeptidase inhibitor 2 (TIMP2) Biomarker Activity (AID 2283071); conditions: primary human keratinocytes with fibroblasts; actives raise or lower the signal
In short: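 Co-culture of human primary keratinocytes and foreskin fibroblasts, measured 24 h after chemical dosing. TIMP-2 quantified by ELISA and fitted in both directions relative to DMSO. Cytotoxicity checked in parallel cultures by SRB total-protein staining.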

[2] = read-out: Transforming growth factor beta 1 (TGFb1), TGFB1 (gene 7040); assay: BSK_KF3CT_TGFb1: BioMAP Diversity Plus: KF3CT Assay for Transforming growth factor beta 1 (TGFb1) Biomarker Activity (AID 2283072); conditions: primary human keratinocytes with fibroblasts; actives raise or lower the signal
In short: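 Human keratinocyte/foreskin fibroblast co-culture; TGF-b1 measured by ELISA 24 h after dosing, fitted bidirectionally versus DMSO. Cytotoxicity checked in parallel cultures by total protein (SRB staining, 560 nm).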

[3] = read-out: C-C motif chemokine 2 (Homo sapiens) (UniProt P13500); assay: BSK_KF3CT_MCP1: BioMAP Diversity Plus: KF3CT Assay for Monocyte Chemoattractant Protein 1 (MCP1/CCL2) Biomarker Activity (AID 2283073); conditions: primary human keratinocytes with fibroblasts; actives raise or lower the signal
In short: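 ELISA read-out of MCP-1, 24 h post-dose, in primary human skin keratinocytes co-cultured with fibroblasts. Parallel SRB staining monitors cytotoxicity; changes fitted both directions relative to DMSO.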

[4] = read-out: Matrix Metallopeptidase 9 (MMP9), MMP9 (gene 4318); assay: BSK_KF3CT_MMP9: BioMAP Diversity Plus: KF3CT Assay for Matrix Metallopeptidase 9 (MMP9) Biomarker Activity (AID 2283074); conditions: primary human keratinocytes with fibroblasts; actives raise or lower the signal;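 as to AC50: MMP9 protein level quantified by ELISA in the co-culture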
In short: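 Human keratinocyte and foreskin fibroblast co-culture exposed to chemicals for 24 h; MMP9 biomarker measured by ELISA, bidirectional fitting relative to DMSO; cytotoxicity tracked by SRB total protein staining in parallel cultures.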

[5] = read-out: urokinase plasminogen activator (uPA), PLAU (gene 5328); assay: BSK_KF3CT_uPA: BioMAP Diversity Plus: KF3CT Assay for urokinase plasminogen activator (uPA) Biomarker Activity (AID 2283075); conditions: primary human keratinocytes with fibroblasts; actives raise or lower the signal
In short: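 Primary human keratinocyte/foreskin fibroblast co-culture exposed to chemical; uPA measured by ELISA at 24 h. Bidirectional fit versus DMSO, with parallel SRB total-protein staining for cytotoxicity.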

[6] = read-out: CD40, CD40 (gene 958); assay: BSK_LPS_CD40: BioMAP Diversity Plus: LPS Assay for CD40 Biomarker Activity (AID 2283076); conditions: primary human HUVEC with PBMC; actives raise or lower the signal
In short: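 In the LPS system of human endothelial cells with peripheral blood mononuclear cells, CD40 levels were read by ELISA 24 h post-treatment. Signal changes in either direction were fitted against the DMSO baseline, with parallel SRB protein staining.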

[7] = read-out: E-selectin (Homo sapiens) (UniProt P16581); assay: BSK_LPS_Eselectin: BioMAP Diversity Plus: LPS Assay for Eselectin Biomarker Activity (AID 2283077); conditions: primary human HUVEC with PBMC; actives raise or lower the signal
In short: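 E-selectin ELISA on LPS-stimulated endothelial cell/PBMC co-cultures, read 24 h post-treatment; gains and losses fitted against DMSO. Parallel SRB staining (0.1% SRB after 10% TCA fixation, 560 nm) flags overt cytotoxicity.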

[8] = read-out: Interleukin-8 (IL8), CXCL8 (gene 3576); assay: BSK_LPS_IL8: BioMAP Diversity Plus: LPS Assay for Interleukin-8 (IL8) Biomarker Activity (AID 2283078); conditions: primary human HUVEC with PBMC; actives raise or lower the signal
In short: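 ELISA read-out of IL-8 after 24 h chemical treatment of LPS-activated endothelial/PBMC human primary co-cultures. Changes either up or down relative to DMSO; overt cytotoxicity checked by sulforhodamine B staining in parallel wells.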

[9] = BSK_LPS_SRB: Viability Assessment in the BioMAP Diversity Plus: LPS Assay (AID 2283079); conditions: primary human HUVEC with PBMC;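 also: total protein by sulforhodamine B absorbance as a cytotoxicity measure; measured one day after compound addition; fitted in both directions against DMSO so loss or gain of signal counts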
In short: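 SRB viability endpoint: cells fixed with 10% TCA, stained with 0.1% SRB, read at 560 nm, 24 h post-dose. HUVEC/PBMC co-culture; signal change in either direction scored relative to DMSO.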

[10] = read-out: Interleukin-1 alpha (IL1a), IL1A (gene 3552); assay: BSK_LPS_IL1a: BioMAP Diversity Plus: LPS Assay for Interleukin-1 alpha (IL1a) Biomarker Activity (AID 2283080); conditions: primary human HUVEC with PBMC; actives raise or lower the signal
In short: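 Readout is IL-1a level by ELISA, 24 h post-dose, fitted as gain or loss relative to DMSO. System: LPS-activated human primary co-culture of vascular endothelium and peripheral blood mononuclear cells, with parallel SRB total-protein cytotoxicity.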

Measured: AC50

Chain of E-selectin (Homo sapiens) (P16581 whole entry, looked up): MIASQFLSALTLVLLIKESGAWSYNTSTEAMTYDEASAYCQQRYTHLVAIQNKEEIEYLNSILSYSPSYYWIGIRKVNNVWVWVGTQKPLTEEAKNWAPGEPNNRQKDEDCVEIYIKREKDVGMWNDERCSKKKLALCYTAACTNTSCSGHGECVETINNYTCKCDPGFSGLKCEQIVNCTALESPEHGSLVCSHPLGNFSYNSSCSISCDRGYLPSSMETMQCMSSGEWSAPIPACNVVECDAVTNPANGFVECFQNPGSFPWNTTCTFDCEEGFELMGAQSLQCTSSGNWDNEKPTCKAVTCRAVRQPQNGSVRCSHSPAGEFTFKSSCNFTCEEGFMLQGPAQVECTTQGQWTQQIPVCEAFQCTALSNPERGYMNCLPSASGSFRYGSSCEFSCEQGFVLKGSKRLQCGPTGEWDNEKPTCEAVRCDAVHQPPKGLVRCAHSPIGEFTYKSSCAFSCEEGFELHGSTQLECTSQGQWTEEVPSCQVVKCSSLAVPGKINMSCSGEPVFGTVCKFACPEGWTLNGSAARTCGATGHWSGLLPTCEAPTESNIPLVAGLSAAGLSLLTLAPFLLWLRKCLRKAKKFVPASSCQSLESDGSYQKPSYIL

C=CCc1cc(S(=O)(=O)c2ccc(O)c(CC=C)c2)ccc1O
inactive: [2]
active: [1] 17.3 µM | [3] 24.4 µM | [4] 10.3 µM | [5] 30.4 µM | [6] 11.7 µM | [7] 29.2 µM | [8] 16.2 µM | [9] 14.7 µM | [10] 30.6 µM

NC(=O)N(O)[C@@H]1COc2cc(OCc3ccccc3)ccc21
inactive: all assays above

CCCCCCCCCCCCCCCCOS(=O)(=O)O
active: [1] 19.5 µM | [2] 17.4 µM | [3] 16.8 µM | [4] 18.5 µM | [5] 15.6 µM
inactive: [6] | [7] | [8] | [9] | [10]

O=C(O)[C@H](O)[C@@H](O)C(=O)O
inactive: all assays above

C[C@]12C=CC(=O)C=C1CC[C@H]1[C@@H]3C[C@@H](O)[C@](O)(C(=O)CO)[C@@]3(C)C[C@H](O)[C@@]12F
inactive: all assays above

O=C(O)c1cccc(C[C@@H]2COc3ccc(OCc4nc5cc(F)ccc5s4)cc3[C@@H]2O)c1
inactive: all assays above

CCCC(CCC)C(=O)O
inactive: all assays above

CCOc1ccc2[nH]cc(C(=O)NCc3ccccc3)c(=O)c2n1
inactive: all assays above

O=C(NO)C1(NS(=O)(=O)c2ccc(Oc3ccc(F)cc3)cc2)CCOCC1
inactive: all assays above

CCOC(N)=O
inactive: all assays above

c1ccc2ncccc2c1
inactive: all assays above

Cc1ncc([C@@H](CCCCCCc2ccc3c(n2)NCCC3)CC(=O)O)cn1
inactive: all assays above

C[C@@H](Oc1ccc(CNC(=O)c2cccnc2Oc2ccc3c(c2)OCO3)c(F)c1)C(=O)O
inactive: all assays above

CCCCCCCC/C=C\CCCCCCCC(=O)OC[C@@H](O)[C@H]1OC[C@H](O)[C@H]1O
inactive: all assays above

CC(C)CC(C)O (stereo not given)
inactive: all assays above

CCCCCOC(C)=O
inactive: all assays above

C=CN1CCCC1=O
inactive: all assays above

CCCCC(CC)C(=O)OCCOCCOCCOC(=O)C(CC)CCCC (stereo not given)
active: [8] 15.7 µM
inactive: all other assays above

NNC(=O)c1ccncc1
inactive: all assays above

O=C(O)c1cccc(C(=O)O)c1
active: [3] 0.323 µM
inactive: all other assays above

Cc1nc(-c2ccccn2)ncc1C(=O)Nn1cc(C)c2cc(F)ccc21
inactive: all assays above

COc1cc2c(c(OC)c1OC)-c1ccc(OC)c(=O)cc1[C@@H](NC(C)=O)CC2
active: [4] 0.548 µM | [6] 0.148 µM | [9] 0.245 µM | [10] 0.827 µM
inactive: all other assays above

CCc1ccc(O)c(C(C)(C)C)c1
active: [1] 36.5 µM | [2] 33.5 µM | [3] 36.8 µM | [4] 34.7 µM | [5] 35.3 µM | [9] 32 µM
inactive: [6] | [7] | [8] | [10]

COCc1nnc(-c2ccc[n+]([O-])c2)n1-c1c(Cl)c(Cl)cc2[nH]c(=O)c(=O)[nH]c12
inactive: all assays above

NC(=O)N1c2ccccc2C=Cc2ccccc21
inactive: all assays above

Cn1c(=O)c2[nH]cnc2n(C)c1=O
inactive: all assays above

CCCc1ccccc1
inactive: all assays above
